Screening results deposited in PubChem by Columbia University Molecular Screening Center.
The sample as a whole holds a higher share of hits than the screen did.
VCAM1 TNFa pot – potentiators of TNFa-induced VCAM1 expression, primary screen, imaging, HUVEC, TNFa stimulus, immunofluorescence | AID 808, 2007 | HUVEC TNFa-stimulated VCAM-1 immunofluorescence, high-content imaging; scaled per plate to unstimulated/TNFa-only wells | 0.19% of 93,000 active | activation, % at 2 µM;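 active means activation above the screen mean plus 3 SD, with well images confirming the hit on visual review, cut at about 28% in these data, passing the limit was not always enough; inconclusive means activation above that limit but images do not confirm it; inactive means activation not above that limit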;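 further: signal is the number of cytoplasmic VCAM-1 stained grains per positive cell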
VCAM1 pot conf – potentiators of TNFa-induced VCAM1 expression, confirmation, imaging, HUVEC, triplicate retest; shares compounds with VCAM1 TNFa pot; HUVEC TNFa-stimulated VCAM-1 immunofluorescence imaging; activation, % at 2 µM; 230 tested, under 10 active;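 active means activation above 30% in triplicate retests at 2 µM, then confirmed by visual review of the well images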;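 further: scaled per plate between unstimulated and TNFa-stimulated DMSO control wells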
An asterisk follows results filed as active; u = inconclusive.

SMILES | VCAM1 TNFa pot | others
CC(Nc1cc(=O)n(C)c(=O)[nH]1)c1ccccc1 (stereo not drawn) | -9
CCCSc1nnc(-c2cnn(-c3ccccc3)c2-n2cccc2)n1C | 36* | VCAM1 pot conf=-3
O=C(CSc1cccs1)Nc1ccc2ccccc2c1 | 12
O=C(CSc1nc2ccccc2[nH]1)c1ccc2c(c1)OCO2 | 3
COc1ccc(/C=N\NS(=O)(=O)c2ccc(Cl)cc2)cc1COc1ccccc1[N+](=O)[O-] | 2
CCCCc1c(C)nn(-c2nnc3c4ccccc4n(C)c3n2)c1C | 1
CC(C)(C)C(=O)Nc1ccccc1N1CCN(C(=O)c2ccc(Cl)cc2)CC1 | -6
CCCCn1c(SCC(=O)c2ccc3c(c2)OCCO3)nnc1-c1ccco1 | -2
CC(C)(C)NS(=O)(=O)c1ccc(CCC(=O)N2CCCCC2)cc1 | -27
O=C(CC12CC3CC(CC(C3)C1)C2)NCC(=O)N1CCc2ccccc2C1 | 1
CCOc1ccc(S(=O)(=O)N(CC(=O)N/N=C/c2cccs2)c2ccc(C)cc2)cc1 | 9
CSC1=C(C#N)C(c2ccc(C)s2)CC(=O)N1 (stereo not drawn) | 0
COc1cc(-c2nnc(CSc3nnc4nc(C)cc(C)n34)o2)cc(OC)c1OC | -1
O=C(NCCN1CCN(c2ccccc2F)CC1)C1CCCN(S(=O)(=O)c2cnc[nH]2)C1 (stereo not drawn) | 5
Cc1ccn2c(-c3csc(NCc4ccccc4)n3)c(C)nc2c1 | -22
CN(C)C(=O)c1ccccc1-c1ccccc1 | 8
CC(NC(=O)CN1C(=O)NC(Cc2ccccc2)(Cc2ccccc2)C1=O)C12CC3CC(CC(C3)C1)C2 (stereo not drawn) | -1
COc1ccc(NC(=O)C23CC4CC(C2)CC(n2cnc(Br)n2)(C4)C3)cc1Cl | 5
O=C1c2oc3ccccc3c(=O)c2C(c2ccccn2)N1Cc1ccccc1 (stereo not drawn) | -5
c1ccc(-c2cc(N3CCCCCC3)n[nH]2)cc1 | 13
Cc1ccc(C(C)NC(=O)/C(C#N)=C\c2c(C)[nH]c3ccccc23)cc1 (stereo not drawn) | 52* | VCAM1 pot conf=-15
CN(C)S(=O)(=O)c1cccc(NC(=O)Cn2cnc3ccccc3c2=O)c1 | -6
CCN(CC)C(=O)CSc1nc(-c2cccs2)cc(-c2cccs2)c1C#N | 50* | VCAM1 pot conf=-20
COC(=O)c1c(NC(=S)Nc2ccccc2Cl)sc(C)c1C | 7
CCOc1cc(NC(=O)c2ccccn2)c(OCC)cc1NC(=O)CC(C)C | -9
SMILES | VCAM1 TNFa pot | others
CCCn1nnnc1NC(=O)c1cccs1 | -6
COc1ccc(C2/C(=C(\O)c3cccc(OC)c3)C(=O)C(=O)N2c2ccccn2)cc1 (stereo not drawn) | 3
CCOc1ccccc1C1CC(c2ccc(F)cc2)Nc2nc(N)nn21 (stereo not drawn) | -10
CCCCN(CCCNC(=O)c1c(C)cc(=O)oc1C)c1ccccc1 | 40* | VCAM1 pot conf=-6
CCOC(=O)N1CCN(C(=O)C2CCC(CNS(=O)(=O)c3ccccc3)CC2)CC1 (stereo not drawn) | -10
O=C(Cn1nnc(-c2ccc(S(=O)(=O)N3CCCC3)cc2)n1)NCC1CCCO1 (stereo not drawn) | -6
CC(C)c1ccc(NC(=O)c2ccc(Br)o2)cc1 | 1
Cc1cccc(OCCCCCn2ccnc2)c1 | -10
O=C(O)c1ccc(NC(CSCc2cccc(F)c2)C(=O)O)c([N+](=O)[O-])c1 (stereo not drawn) | 3
CCOC(=O)Cn1c(C)nc2ccccc21 | -6
CC(C)CC(=O)NCc1ccc(F)cc1 | -5
O=C(Cc1ccccc1)Nc1ccc2oc(-c3cccnc3)nc2c1 | 2
O=c1c(C=Nc2ccc(Cl)cc2)c[nH]n1-c1cccc(Cl)n1 | 2
CCOc1cc(C)c(Cl)cc1S(=O)(=O)NCc1ccc2c(c1)OCO2 | 14
COc1ccc([C@H]2[C@@H](C#N)[C@H](C#N)N3CCCN23)cc1 | 35
Cc1ccc(Cl)cc1NC(=O)CC(O)(C(F)(F)F)C(F)(F)F | 38
Cc1cc(C(=O)CN2C(=O)c3ccccc3C2=O)c(C)n1C1CC1 | 129* | VCAM1 pot conf=-14
Cc1nc(-c2cccc(-c3noc(C)n3)c2)no1 | -37
Nn1c(SCC(=O)N2CCOCC2)nnc1-c1ccco1 | -9
Cc1cc(C)c2c(n1)sc1c(N3CCOCC3)ncnc12 | -61
CCOC(=O)C(NC(=O)c1ccccc1)(Nc1nnc(C)s1)C(F)(F)F (stereo not drawn) | 17
CCOC(=O)Cc1csc(NC(=O)CSc2nc(N)c3c(C)c(C)sc3n2)n1 | 33* | VCAM1 pot conf=-14
CCOc1ccccc1NC(=O)C1CC2CCCC(C1)C2=O (stereo not drawn) | -1
